Measurements reported in the supplement of paper PMC8728848.
Many of the other results were omitted from the sample, so the strongest signals are more common in it than they were.

Legend:
Test in all cases: glycan array binding signal (z-score within array); higher = stronger binding
Settings in all cases: glycan notation: IUPAC condensed, linker removed
[1] = biological target: Fuc(a1-2)Gal(b1-3)GlcNAc6S
Summary of the method: (§1)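 Columns mapping to the same glycan were averaged after glycan names were converted to IUPAC-condensed notation. The data come from 3228 arrays in the Consortium for Functional Glycomics database, limited to those with an available protein sequence. Binding is reported as a within-array Z-score averaged across arrays of one protein sequence and across linkers.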

[2] = biological target: Fuc(a1-2)Gal(b1-3)[Fuc(a1-4)]GlcNAc(b1-3)[Fuc(a1-3)[Gal(b1-4)]GlcNAc(b1-6)]Gal(b1-4)Glc
Summary of the method: as §1

[3] = biological target: Fuc(a1-2)Gal(b1-4)GlcNAc(b1-3)Gal(b1-4)GlcNAc(b1-2)Man(a1-3)[Fuc(a1-2)Gal(b1-4)GlcNAc(b1-3)Gal(b1-4)GlcNAc(b1-2)Man(a1-6)]Man(b1-4)GlcNAc(b1-4)GlcNAc
Summary of the method: as §1

[4] = biological target: Fuc(a1-2)Gal(b1-4)[Fuc(a1-3)]GlcNAc
Summary of the method: as §1

[5] = biological target: Fuc(a1-2)Gal6S(b1-3)GlcNAc
Summary of the method: as §1

[6] = biological target: Fuc(a1-2)[Gal(a1-3)]Gal(b1-3)GlcNAc(b1-2)Man(a1-3)[Fuc(a1-2)[Gal(a1-3)]Gal(b1-3)GlcNAc(b1-2)Man(a1-6)]Man(b1-4)GlcNAc(b1-4)[Fuc(a1-6)]GlcNAc
Summary of the method: as §1

[7] = biological target: Fuc(a1-2)[GalNAc(a1-3)]Gal(b1-4)[Fuc(a1-3)]GlcNAc(b1-3)GalNAc
Summary of the method: as §1

[8] = biological target: Fuc(a1-2)[GalNAc(b1-3)]Gal
Summary of the method: as §1

[9] = biological target: Fuc(a1-3)[Gal(b1-4)]GlcNAc(b1-2)Man
Summary of the method: as §1

[10] = biological target: Fuc(a1-3)[GalNAc(b1-4)]GlcNAc
Summary of the method: as §1

[11] = biological target: Fuc(a1-3)[GalNAc(b1-4)]GlcNAc6S
Summary of the method: as §1

Fuc(a1-4)GlcNAc = biological target: Fuc(a1-4)GlcNAc
Summary of the method: as §1

[12] = biological target: Gal(a1-3)Gal(b1-4)GlcNAc(b1-2)Man(a1-3)[Gal(a1-3)Gal(b1-4)GlcNAc(b1-2)Man(a1-6)]Man(b1-4)GlcNAc(b1-4)GlcNAc
Summary of the method: as §1

[13] = biological target: Gal(a1-3)Gal(b1-4)[Fuc(a1-3)]GlcNAc(b1-2)Man(a1-3)[Gal(a1-3)Gal(b1-4)[Fuc(a1-3)]GlcNAc(b1-2)Man(a1-6)]Man(b1-4)GlcNAc(b1-4)GlcNAc
Summary of the method: as §1

Gal(a1-3)GalNAc = biological target: Gal(a1-3)GalNAc
Summary of the method: as §1

[14] = biological target: Gal(b1-3)GlcNAc(b1-3)Gal(b1-4)Glc
Summary of the method: as §1

[15] = biological target: Gal(b1-3)GlcNAc(b1-3)Gal(b1-4)GlcNAc
Summary of the method: as §1

[16] = biological target: Gal(b1-3)GlcNAc(b1-3)Gal(b1-4)GlcNAc(b1-2)[Gal(b1-3)GlcNAc(b1-3)Gal(b1-4)GlcNAc(b1-6)]Man(a1-6)[Gal(b1-3)GlcNAc(b1-3)Gal(b1-4)GlcNAc(b1-2)Man(a1-3)]Man(b1-4)GlcNAc(b1-4)[Fuc(a1-6)]GlcNAc
Summary of the method: as §1

[17] = biological target: Gal(b1-3)[Fuc(a1-4)]GlcNAc(b1-6)GalNAc
Summary of the method: as §1

[18] = biological target: Gal(b1-4)GlcNAc(b1-2)[Gal(b1-4)GlcNAc(b1-4)]Man(a1-3)[Gal(b1-4)GlcNAc(b1-2)[Gal(b1-4)GlcNAc(b1-6)]Man(a1-6)]Man(b1-4)GlcNAc(b1-4)GlcNAc
Summary of the method: as §1

[19] = biological target: Gal(b1-4)GlcNAc(b1-3)Gal(b1-3)GlcNAc
Summary of the method: as §1

[20] = biological target: Gal(b1-4)GlcNAc(b1-3)Gal(b1-4)Glc
Summary of the method: as §1

[21] = biological target: Gal(b1-4)GlcNAc(b1-3)Gal(b1-4)GlcNAc(b1-3)Gal(b1-4)GlcNAc
Summary of the method: as §1

Gal3S(b1-3)GlcNAc = biological target: Gal3S(b1-3)GlcNAc
Summary of the method: as §1

Gal3S(b1-4)GlcNAc = biological target: Gal3S(b1-4)GlcNAc
Summary of the method: as §1

[22] = biological target: Gal3S(b1-4)[Fuc(a1-3)]GlcNAc
Summary of the method: as §1

Gal4S(b1-4)GlcNAc = biological target: Gal4S(b1-4)GlcNAc
Summary of the method: as §1

GalNAc(b1-4)GlcNAc = biological target: GalNAc(b1-4)GlcNAc
Summary of the method: as §1

[23] = biological target: GlcNAc(a1-4)Gal(b1-3)GlcNAc
Summary of the method: as §1

[24] = biological target: GlcNAc(a1-6)Gal(b1-4)GlcNAc
Summary of the method: as §1

B1: EPL1 (Trichoderma atroviride), A0PCX2 (protein)
chain: MQLSNLFKLALFTAAVSADTVSYDTGYDDASRSLTVVSCSDGTNGLITRYHWQTQGQIPRFPYIGGAQAVAGWNSPNCGTCWKLTYSGKTIYVLAIDHTAAGFNIGLDAMNALTNGNAVALGRVSATASQVAVSNCGL
glycan array binding signal (z-score) [1]: -0.466 | glycan array binding signal (z-score) [2]: -0.315 | glycan array binding signal (z-score) [3]: -0.05 | glycan array binding signal (z-score) [4]: 0.212 | glycan array binding signal (z-score) [5]: -0.249 | glycan array binding signal (z-score) [6]: 0.105 | glycan array binding signal (z-score) [7]: 21.1 | glycan array binding signal (z-score) [8]: -0.54 | glycan array binding signal (z-score) [9]: 0.185 | glycan array binding signal (z-score) [10]: 0.203 | glycan array binding signal (z-score) [11]: -0.245 | glycan array binding signal (z-score) (Fuc(a1-4)GlcNAc): 3.1 | glycan array binding signal (z-score) [12]: 0.847 | glycan array binding signal (z-score) [13]: 0.929 | glycan array binding signal (z-score) (Gal(a1-3)GalNAc): -0.034 | glycan array binding signal (z-score) [14]: 1.82 | glycan array binding signal (z-score) [15]: -0.163 | glycan array binding signal (z-score) [16]: 0.678 | glycan array binding signal (z-score) [17]: -0.249 | glycan array binding signal (z-score) [18]: 0.128 | glycan array binding signal (z-score) [19]: -0.08 | glycan array binding signal (z-score) [20]: -0.362 | glycan array binding signal (z-score) [21]: 0.071 | glycan array binding signal (z-score) (Gal3S(b1-3)GlcNAc): 0.668 | glycan array binding signal (z-score) (Gal3S(b1-4)GlcNAc): 0.311 | glycan array binding signal (z-score) [22]: -0.154 | glycan array binding signal (z-score) (Gal4S(b1-4)GlcNAc): 0.422 | glycan array binding signal (z-score) (GalNAc(b1-4)GlcNAc): 1.34 | glycan array binding signal (z-score) [23]: 0.056 | glycan array binding signal (z-score) [24]: -0.234
